# Laboratory results reported in PubChem BioAssay.
# Results filed as inconclusive are left out. Calls of active or inactive are those of the source.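 How the source made its calls, unless noted: active means percent response above 42, roughly 3 SD of non-fluorescent test compounds; inactive means the rest.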
# Experiments:
# [1] = yeast TOR pathway RPL19A-GFP modulators, primary screen, cell-based, S. cerevisiae, multiplex flow cytometry (AID 1862; in the data active means percent of DMSO control GFP below about 86%;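 further: lower values mimic rapamycin by blocking the RPL19A rise seen in DMSO cells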); details: S. cerevisiae RPL19A-GFP strain, flow cytometry fluorescence, 3 h; at 10 µM; stronger effect = lower value
# [2] = modulators of MEP2-GFP levels in yeast, primary screen, S. cerevisiae, multiplex flow cytometry (AID 1867;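 active means GFP response, as percent of the DMSO control, above the screen-wide mean plus 3 SD, about 139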;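 further: median GFP channel fluorescence of barcode-gated MEP2-GFP cells measured by flow cytometry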); details: S. cerevisiae MEP2-GFP strain, 3 h, at 10 µM, stronger effect = higher value, 100% means same as DMSO wells
# [3] = modulators of CIT2-GFP expression in yeast, primary screen, S. cerevisiae, GFP fusion, multiplex flow cytometry (AID 1870;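 active means percent response above a set limit, the screen-wide mean plus 3 SD, cut at about 130% in these data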;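 further: barcoded CIT2-GFP strain pooled with four other GFP strains with rapamycin as positive control; median GFP fluorescence per well over plate mean of DMSO wells so 100% = DMSO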); details: 3 h, at 10 µM, stronger effect = higher value
# [4] = modulators of LAP4-GFP expression in yeast, primary screen, S. cerevisiae, multiplex flow cytometry (AID 1873;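 active means GFP signal, as percent of the solvent control, above the screen mean plus 3 SD, about 149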); details: 3 h, at 10 µM, stronger effect = higher value
# [5] = modulators of AGP1-GFP expression in yeast TOR pathway, primary screen, cell-based, multiplex flow cytometry, S. cerevisiae (AID 1887;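 active means GFP signal above the screen-wide mean plus 3 SD, that is over about 124.5% of the solvent control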;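 further: AGP1-GFP fusion strain of S. cerevisiae within a five-strain barcoded multiplex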); details: 3 h, at 10 µM, stronger effect = higher value
# [6] = inhibitors of CD8+ T cell-vesicle binding, pilot screen, LFA-1/ICAM-1 modulator project, MLPCN validation set, flow cytometry (AID 2523;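 active means response below a set limit, under 55% cells CD8-positive and vesicle-bound, and CD8 cells' 90th-percentile brightness under 279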;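 on vesicle binding response: mean PE anti-B7-1 fluorescence of CD8+ cells relative to row control; 100% = QL9-loaded vesicles with DMSO vehicle in the same plate row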); details: 2C mouse CD8+ T cells, at 7 µM, stronger effect = lower value; double positive events: measured here: CD8+/vesicle+ event percentage
# [7] = target: Integrin beta-1 (Homo sapiens) + Integrin alpha-4 (Homo sapiens) (UniProt P13612+P05556); test: inhibition of HUTS-21 binding to VLA-4, pilot screen, VLA-4 allosteric modulator project, U937 cells, HUTS-21 mAb, flow cytometry, validation set (AID 2674;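 active means inhibition above 50%, about 3 SD of the validation set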;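 further: antibody binding induced by the VLA-4 ligand LDV present at three times its Kd; 0% = LDV ligand with antibody and no compound and 100% = antibody without LDV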); details: HUTS-21 LIBS mAb binding, at 6.7 µM, stronger effect = higher value, binding induced by LDV ligand
# Sequence of Integrin beta-1 (Homo sapiens) + Integrin alpha-4 (Homo sapiens) (P05556 whole entry, looked up): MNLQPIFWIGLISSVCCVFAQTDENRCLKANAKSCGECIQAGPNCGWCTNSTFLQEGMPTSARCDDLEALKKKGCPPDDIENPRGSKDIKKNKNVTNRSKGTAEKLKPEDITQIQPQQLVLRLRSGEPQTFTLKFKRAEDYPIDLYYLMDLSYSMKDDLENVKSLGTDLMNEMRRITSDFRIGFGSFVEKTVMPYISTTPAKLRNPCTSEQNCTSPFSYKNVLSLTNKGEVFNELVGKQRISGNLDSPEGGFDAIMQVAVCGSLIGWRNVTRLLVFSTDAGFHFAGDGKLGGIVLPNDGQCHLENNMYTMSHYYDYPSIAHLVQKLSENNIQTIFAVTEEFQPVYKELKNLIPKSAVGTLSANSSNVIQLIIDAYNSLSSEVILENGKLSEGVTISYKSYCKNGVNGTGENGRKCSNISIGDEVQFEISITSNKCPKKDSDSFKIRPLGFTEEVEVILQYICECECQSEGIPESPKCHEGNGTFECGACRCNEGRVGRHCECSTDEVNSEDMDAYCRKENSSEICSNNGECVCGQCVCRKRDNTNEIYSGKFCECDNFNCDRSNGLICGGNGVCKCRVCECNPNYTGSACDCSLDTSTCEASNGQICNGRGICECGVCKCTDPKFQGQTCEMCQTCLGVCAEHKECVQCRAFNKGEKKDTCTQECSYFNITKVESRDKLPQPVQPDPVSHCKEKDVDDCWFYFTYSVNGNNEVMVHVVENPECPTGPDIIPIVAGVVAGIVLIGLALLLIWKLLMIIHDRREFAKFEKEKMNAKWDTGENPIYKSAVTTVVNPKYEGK
# Sequence of Integrin beta-1 (Homo sapiens) + Integrin alpha-4 (Homo sapiens) (P13612 whole entry, looked up): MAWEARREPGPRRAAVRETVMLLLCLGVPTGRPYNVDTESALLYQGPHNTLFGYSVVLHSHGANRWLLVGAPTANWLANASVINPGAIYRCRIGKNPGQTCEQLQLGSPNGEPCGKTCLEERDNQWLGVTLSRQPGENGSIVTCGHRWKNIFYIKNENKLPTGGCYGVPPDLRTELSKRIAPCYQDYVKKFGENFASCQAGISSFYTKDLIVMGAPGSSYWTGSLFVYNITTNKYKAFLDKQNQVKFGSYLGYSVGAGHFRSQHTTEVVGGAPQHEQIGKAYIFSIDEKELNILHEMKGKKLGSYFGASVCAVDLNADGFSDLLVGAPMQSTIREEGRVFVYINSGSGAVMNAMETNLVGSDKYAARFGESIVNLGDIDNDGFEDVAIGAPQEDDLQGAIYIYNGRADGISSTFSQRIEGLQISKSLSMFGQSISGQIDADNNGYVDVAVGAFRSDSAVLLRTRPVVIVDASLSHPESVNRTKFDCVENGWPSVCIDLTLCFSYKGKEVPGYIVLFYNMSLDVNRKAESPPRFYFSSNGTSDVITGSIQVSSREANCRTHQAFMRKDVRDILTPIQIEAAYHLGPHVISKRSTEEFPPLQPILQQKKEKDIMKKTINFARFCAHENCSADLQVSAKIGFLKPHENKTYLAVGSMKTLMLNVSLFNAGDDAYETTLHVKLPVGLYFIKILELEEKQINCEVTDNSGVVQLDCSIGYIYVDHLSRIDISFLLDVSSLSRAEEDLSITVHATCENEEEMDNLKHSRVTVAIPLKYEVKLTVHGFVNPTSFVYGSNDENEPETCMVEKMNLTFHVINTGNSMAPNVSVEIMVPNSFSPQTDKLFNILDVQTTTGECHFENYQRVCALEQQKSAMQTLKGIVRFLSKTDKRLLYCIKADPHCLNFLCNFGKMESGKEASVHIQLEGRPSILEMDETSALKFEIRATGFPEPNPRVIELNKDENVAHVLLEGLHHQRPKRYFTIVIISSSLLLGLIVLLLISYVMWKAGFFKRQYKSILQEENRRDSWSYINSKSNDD
# [8] = superoxide lowering in aged yeast cells, pilot screen, validation compound set (AID 2706;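 active means superoxide response below 65% of plate, a cut near 3 SD across the whole screen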;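 further: yeast exposed to compound for one week at 30 degrees C before staining; 100% = mean of all compound wells on the same plate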); details: S. cerevisiae aging, superoxide DHE fluorescence; at 10 µM; stronger effect = lower value
# [9] = target: Beta-adrenergic receptor kinase 1 (Homo sapiens) (UniProt P25098); test: GRK2 binders displacing RNA aptamer, biochemical, validation, human GRK2, bead flow cytometry (AID 488806;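 active means aptamer binding inhibition above 30%, about 3 SD of noise from non-fluorescent compounds; inactive means inhibition at or below 30%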); details: bead-bound GRK2, FAM-aptamer displacement, at 10 µM, stronger effect = higher value
# Sequence of Beta-adrenergic receptor kinase 1 (Homo sapiens) (P25098 whole entry, looked up): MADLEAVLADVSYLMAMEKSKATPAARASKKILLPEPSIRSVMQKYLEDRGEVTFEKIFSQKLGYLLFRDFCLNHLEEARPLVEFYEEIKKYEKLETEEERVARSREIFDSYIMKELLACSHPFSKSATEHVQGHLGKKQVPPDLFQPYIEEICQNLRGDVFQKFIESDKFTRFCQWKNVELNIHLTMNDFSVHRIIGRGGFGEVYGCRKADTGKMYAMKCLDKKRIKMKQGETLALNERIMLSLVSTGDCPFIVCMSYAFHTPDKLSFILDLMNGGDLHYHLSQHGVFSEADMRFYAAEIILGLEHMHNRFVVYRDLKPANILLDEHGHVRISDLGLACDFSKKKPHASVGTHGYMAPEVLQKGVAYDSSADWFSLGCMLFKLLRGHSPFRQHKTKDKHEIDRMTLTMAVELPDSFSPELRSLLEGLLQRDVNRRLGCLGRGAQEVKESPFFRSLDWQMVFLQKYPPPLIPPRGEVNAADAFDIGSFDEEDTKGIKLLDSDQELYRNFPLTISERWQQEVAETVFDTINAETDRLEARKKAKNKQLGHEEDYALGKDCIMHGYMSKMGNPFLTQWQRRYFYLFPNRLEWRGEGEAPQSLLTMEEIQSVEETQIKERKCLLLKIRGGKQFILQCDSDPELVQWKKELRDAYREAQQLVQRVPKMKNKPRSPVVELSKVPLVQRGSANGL
# [10] = target: Beta-2 adrenergic receptor (Homo sapiens) (UniProt P07550); test: beta2AR agonists driving receptor internalization, pilot screen, cell-based, FAP fluorogen, flow cytometry, validation set (AID 504459); details: Am2.2-beta2AR cells, FAP surface receptor flow cytometry; at 10 µM; stronger effect = higher value;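 further: agonist-driven loss of surface beta2AR via internalization measured by FAP dye flow cytometry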
# Sequence of Beta-2 adrenergic receptor (Homo sapiens) (P07550 whole entry, looked up): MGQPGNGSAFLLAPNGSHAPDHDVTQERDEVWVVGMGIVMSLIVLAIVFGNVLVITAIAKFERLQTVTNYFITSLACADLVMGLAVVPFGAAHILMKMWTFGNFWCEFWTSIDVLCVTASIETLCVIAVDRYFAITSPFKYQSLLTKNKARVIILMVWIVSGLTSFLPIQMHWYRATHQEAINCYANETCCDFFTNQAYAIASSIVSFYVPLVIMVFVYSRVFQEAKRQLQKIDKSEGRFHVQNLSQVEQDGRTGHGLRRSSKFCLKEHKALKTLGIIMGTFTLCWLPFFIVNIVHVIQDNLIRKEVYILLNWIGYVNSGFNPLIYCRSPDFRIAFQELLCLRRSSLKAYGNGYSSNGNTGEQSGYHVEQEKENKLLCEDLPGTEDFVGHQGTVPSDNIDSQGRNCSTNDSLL
# [11] = target: AP-2 complex subunit beta (Homo sapiens) (UniProt P63010); test: inhibitors of arrestin peptide binding to AP2, pilot screen, biochemical, validation set, GST-AP2 beads, flow cytometry (AID 504541;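 active means inhibition above 54%, about 3 SD of non-fluorescent compounds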;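 further: AP2 carries R879A mutation and is captured from E. coli lysate; bead-bound FITC arrestin peptide fluorescence measuring arrestin peptide binding to AP2; 0% = DMSO wells and 100% = excess unlabeled arrestin peptide control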); details: FITC arrestin peptide, at 10 µM, stronger effect = higher value, AP2 beta2 appendage fragment, R879A mutant
# Sequence of AP-2 complex subunit beta (Homo sapiens) (P63010 whole entry, looked up, the tested form may be a part, one chain of several): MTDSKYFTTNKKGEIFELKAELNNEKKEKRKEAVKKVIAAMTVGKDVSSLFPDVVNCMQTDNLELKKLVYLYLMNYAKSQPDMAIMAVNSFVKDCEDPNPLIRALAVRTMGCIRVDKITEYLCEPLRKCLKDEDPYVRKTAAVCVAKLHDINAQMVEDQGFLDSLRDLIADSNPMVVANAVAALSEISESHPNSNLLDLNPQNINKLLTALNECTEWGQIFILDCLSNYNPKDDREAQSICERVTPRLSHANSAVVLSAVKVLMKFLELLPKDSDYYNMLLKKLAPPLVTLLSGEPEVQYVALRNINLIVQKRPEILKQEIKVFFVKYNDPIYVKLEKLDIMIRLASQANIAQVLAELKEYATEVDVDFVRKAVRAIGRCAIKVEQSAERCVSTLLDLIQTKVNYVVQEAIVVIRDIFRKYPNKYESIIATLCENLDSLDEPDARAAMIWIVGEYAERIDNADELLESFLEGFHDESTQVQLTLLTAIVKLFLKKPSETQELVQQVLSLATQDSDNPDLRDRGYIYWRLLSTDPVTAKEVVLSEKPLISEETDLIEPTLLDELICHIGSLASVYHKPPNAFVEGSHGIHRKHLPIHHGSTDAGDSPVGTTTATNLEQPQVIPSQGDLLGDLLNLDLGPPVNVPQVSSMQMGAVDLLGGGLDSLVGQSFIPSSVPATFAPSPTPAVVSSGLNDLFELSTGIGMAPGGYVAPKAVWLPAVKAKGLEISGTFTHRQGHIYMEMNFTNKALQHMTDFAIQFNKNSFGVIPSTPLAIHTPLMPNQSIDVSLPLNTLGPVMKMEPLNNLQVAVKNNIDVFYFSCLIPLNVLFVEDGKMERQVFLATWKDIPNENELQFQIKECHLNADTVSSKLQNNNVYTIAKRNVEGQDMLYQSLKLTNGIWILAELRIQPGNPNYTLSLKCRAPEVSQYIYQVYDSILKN
# [12] = yeast V-ATPase proton transport modulators, S. cerevisiae, pHLuorin, HTS validation (AID 504600; in the data active means response above about 15%;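 further: plate controls were DMSO for no effect and reference compound for full effect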); details: S. cerevisiae pHLuorin cytosolic pH, at 10 µM, stronger effect = higher value
# [13] = system: anti-desmoglein-3 scFv antibody binding to human DSG3; test: inhibitors of anti-DSG3 scFv binding to DSG3, pilot screen, biochemical, validation compound set, bead-based, flow cytometry (AID 588368;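 active means binding below the plate cutoff, the plate median minus 3 SD, with a reading above zero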;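 further: signal is the median channel fluorescence of bead-bound GFP antibody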); details: Protein G beads, DSG3-Fc, scFv-GFP binding, at 10 µM, stronger effect = lower value
# [14] = inhibitors of fungal efflux pumps CDR1, CDR2, MDR1, pilot screen, validation compound set, multiplex, phenotypic (AID 588506;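 active means efflux inhibition above 0.42, the validation set average plus 4 SD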;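 further: Nile Red retained in cells so higher fluorescence means more efflux inhibition; 0 = negative control wells and 1 = enniatin B 25 µM full block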); details: S. cerevisiae pump-expressing triplex, Nile Red efflux flow cytometry; at 10 µM; stronger effect = higher value; the pumps come from Candida albicans
# [15] = target: ATP-binding cassette sub-family B member 6 (Homo sapiens) (UniProt Q9NP58); test: ABCB6 transporter inhibitors, pilot screen, K562-ABCB6 cells, flow cytometry, validation set (AID 588550;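 active means inhibition above the screen-wide mean plus 3 SD, about 51%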;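 further: 0% = DMSO wells and 100% = benzethonium chloride 70 µM positive control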); details: K562-ABCB6 porphyrin accumulation, 1 h, at 10 µM, stronger effect = higher value
# Sequence of ATP-binding cassette sub-family B member 6 (Homo sapiens) (Q9NP58 whole entry, looked up): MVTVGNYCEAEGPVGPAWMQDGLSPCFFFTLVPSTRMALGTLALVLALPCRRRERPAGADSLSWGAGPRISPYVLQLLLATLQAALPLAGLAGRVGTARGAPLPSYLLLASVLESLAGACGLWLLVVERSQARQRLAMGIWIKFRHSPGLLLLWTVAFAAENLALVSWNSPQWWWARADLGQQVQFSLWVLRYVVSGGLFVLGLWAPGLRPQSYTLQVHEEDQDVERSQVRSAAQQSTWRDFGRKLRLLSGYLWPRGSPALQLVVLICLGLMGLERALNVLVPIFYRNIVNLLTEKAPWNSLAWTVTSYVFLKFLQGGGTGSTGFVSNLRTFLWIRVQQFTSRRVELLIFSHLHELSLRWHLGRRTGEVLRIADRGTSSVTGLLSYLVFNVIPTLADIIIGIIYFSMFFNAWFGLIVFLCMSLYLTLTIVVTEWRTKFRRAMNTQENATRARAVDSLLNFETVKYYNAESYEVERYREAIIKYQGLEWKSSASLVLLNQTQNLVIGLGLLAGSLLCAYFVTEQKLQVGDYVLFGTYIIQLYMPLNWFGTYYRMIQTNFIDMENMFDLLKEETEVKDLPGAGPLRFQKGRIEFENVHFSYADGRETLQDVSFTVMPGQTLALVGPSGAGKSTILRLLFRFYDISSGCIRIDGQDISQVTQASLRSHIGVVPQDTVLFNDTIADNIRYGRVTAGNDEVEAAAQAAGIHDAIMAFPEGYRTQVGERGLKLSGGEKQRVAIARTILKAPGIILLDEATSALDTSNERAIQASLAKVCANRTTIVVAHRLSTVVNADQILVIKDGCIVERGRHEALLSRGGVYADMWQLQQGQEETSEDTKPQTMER
# [16] = promoters of myeloid differentiation in arrested cells, primary screen, cell-based, GFP/MAC1 double positive, flow cytometry, validation set (AID 588685;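 active means differentiation response of at least 50%, scaled between solvent and reference control, from cells with both markers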;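 further: compound exposure lasts four days before antibody staining and flow analysis; 0% = DMSO wells and 100% = 5 µM fulvestrant positive control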); details: ER-HoxA9 marrow cells, stronger effect = higher value, normalized: vehicle 0, fulvestrant 100
SMILES,percent of DMSO control GFP [1],GFP response vs DMSO [2],percent response of DMSO control [3],GFP response vs DMSO [4],"GFP response, % of DMSO [5]",double positive events [6] [%],vesicle binding response [6],inhibition [7],superoxide response (% of plate) [8],aptamer binding inhibition [9],response [10],inhibition [11],response [12],binding (% of control) [13],efflux inhibition (fraction of control) [14],inhibition [15],differentiation response [16]
Cc1cccc(N2CCN(C(=S)c3ccccc3)CC2)c1,100% (inactive),108% (inactive),100% (inactive),88.7% (inactive),90.8% (inactive),63.1,5220% (inactive),-4.6% (inactive),101% (inactive),0% (inactive),-1.25% (inactive),-6.82% (inactive),1.76% (inactive),95.3% (inactive),-0.14 (inactive),2% (inactive),-8.55% (inactive)
OC(CCN1CCCC1)(c1ccccc1)C1CCCCC1 (stereo not drawn),87.3% (inactive),134% (inactive),102% (inactive),80.9% (inactive),89.4% (inactive),63.6,284% (inactive),0.64% (inactive),93.8% (inactive),-1% (inactive),6.72% (inactive),34.9% (inactive),-6.1% (inactive),97.4% (inactive),0.12 (inactive),109% (active),-4.91% (inactive)
CC(=O)Oc1c2occc2cc2ccc(=O)oc12,98.4% (inactive),103% (inactive),87.2% (inactive),114% (inactive),98.9% (inactive),57.9,140% (inactive),-11.3% (inactive),101% (inactive),3% (inactive),9.55% (inactive),7.26% (inactive),-2.03% (inactive),101% (inactive),0.51 (active),8% (inactive),10.4% (inactive)
CC(=O)c1c[nH]c2ccc(C)cc2c1=O,97.4% (inactive),99.6% (inactive),97.7% (inactive),114% (inactive),94.9% (inactive),60.8,228% (inactive),-85.1% (inactive),104% (inactive),0% (inactive),-3.59% (inactive),34.1% (inactive),-1.39% (inactive),101% (inactive),-0.31 (inactive),1% (inactive),-18.4% (inactive)
Nc1ccc(S(N)(=O)=O)cc1N,98.1% (inactive),119% (inactive),99.2% (inactive),84.7% (inactive),91.7% (inactive),66.3,202% (inactive),3.55% (inactive),82.8% (inactive),3% (inactive),31.7% (inactive),7.24% (inactive),0.32% (inactive),103% (inactive),-0.28 (inactive),14% (inactive),2.46% (inactive)
CCOc1ccc(C(=O)N2CCCC2C(=O)O)cc1 (stereo not drawn),97.9% (inactive),101% (inactive),100% (inactive),103% (inactive),102% (inactive),62.9,163% (inactive),13.4% (inactive),107% (inactive),6% (inactive),-15.7% (inactive),1.45% (inactive),6.32% (inactive),101% (inactive),-0.04 (inactive),6% (inactive),-1.05% (inactive)
CC(C)c1ccc(NC(=O)CNS(=O)(=O)c2ccc(F)cc2)cc1,99.3% (inactive),107% (inactive),101% (inactive),120% (inactive),102% (inactive),57.6,260% (inactive),-3.16% (inactive),114% (inactive),-1% (inactive),-11.4% (inactive),-6.24% (inactive),-3.77% (inactive),100% (inactive),-0.1 (inactive),1% (inactive),-13.6% (inactive)
CC(C)C12CN3CC(C(C)C)(CN(C1)C31C(=O)Nc3ccccc31)C2=O (stereo not drawn),106% (inactive),98.7% (inactive),99.7% (inactive),101% (inactive),98% (inactive),66.4,190% (inactive),1.59% (inactive),110% (inactive),3% (inactive),9.28% (inactive),-3.03% (inactive),-0.51% (inactive),103% (inactive),0 (inactive),8% (inactive),-11.9% (inactive)
COc1ccc2c(CC(=O)NCC3CCC(C(=O)O)CC3)cc(=O)oc2c1 (stereo not drawn),101% (inactive),103% (inactive),105% (inactive),101% (inactive),107% (inactive),59.6,116% (inactive),-9.13% (inactive),111% (inactive),-2% (inactive),-4.55% (inactive),-1.68% (inactive),7.23% (inactive),102% (inactive),0.04 (inactive),-1% (inactive),4.2% (inactive)
Cc1c(Cc2ccccc2)c(=O)oc2c(CN(C)C)c(O)c(Cl)cc12,98.2% (inactive),108% (inactive),94.2% (inactive),92.7% (inactive),98% (inactive),61.8,358% (inactive),0.58% (inactive),98.2% (inactive),3% (inactive),-3.4% (inactive),0.49% (inactive),0.93% (inactive),99.3% (inactive),-0.39 (inactive),2% (inactive),-5.62% (inactive)
COc1ccc(C(=O)Nc2cccc3cccnc23)cc1OC,102% (inactive),105% (inactive),105% (inactive),119% (inactive),96.3% (inactive),49.8,156% (inactive),-18.5% (inactive),103% (inactive),-4% (inactive),10.2% (inactive),-6.27% (inactive),-0.52% (inactive),103% (inactive),-0.33 (inactive),0% (inactive),-17.7% (inactive)
COc1ccc(C=O)c(OC)c1,100% (inactive),98.6% (inactive),99% (inactive),99.5% (inactive),104% (inactive),60.9,188% (inactive),26.1% (inactive),93.3% (inactive),1% (inactive),-22.1% (inactive),62.3% (active),-1.57% (inactive),101% (inactive),0.08 (inactive),-6% (inactive),-9.91% (inactive)
COc1ccc2cc([C@H](C)C(=O)O)ccc2c1,103% (inactive),93% (inactive),99.6% (inactive),77.7% (inactive),91.7% (inactive),70.5,222% (inactive),2.3% (inactive),91% (inactive),5% (inactive),15.2% (inactive),-13.8% (inactive),-6.97% (inactive),99.3% (inactive),0.08 (inactive),6% (inactive),-12% (inactive)
CN(C)CCOC(c1ccccc1)c1ccccc1,94.4% (inactive),123% (inactive),115% (inactive),87.5% (inactive),89.4% (inactive),43.1,107% (inactive),1.61% (inactive),96.7% (inactive),-1% (inactive),-13.1% (inactive),29.6% (inactive),-7.12% (inactive),98% (inactive),0.52 (active),2% (inactive),1.64% (inactive)
COc1cc2c(cc1OC)C1(CCCC1)CNC2c1cccc([N+](=O)[O-])c1 (stereo not drawn),99.3% (inactive),103% (inactive),95.8% (inactive),109% (inactive),92.8% (inactive),54.7,235% (inactive),-57.8% (inactive),99.7% (inactive),-2% (inactive),23.6% (inactive),-2.35% (inactive),35.2% (active),99.1% (inactive),0.05 (inactive),4% (inactive),-8.8% (inactive)
CN(C)CCCN1c2ccccc2Sc2ccccc21,98.1% (inactive),102% (inactive),99.6% (inactive),107% (inactive),120% (inactive),61.4,202% (inactive),44% (inactive),96.9% (inactive),-3% (inactive),0.87% (inactive),7.22% (inactive),-5.2% (inactive),102% (inactive),-0.09 (inactive),8% (inactive),23.6% (inactive)
CSc1ccc(/C=N/N2CCN(Cc3ccc(C)cc3C)CC2)cc1,100% (inactive),99.7% (inactive),110% (inactive),97% (inactive),96.3% (inactive),61.9,118% (inactive),-5.11% (inactive),97.2% (inactive),-2% (inactive),6.9% (inactive),7.81% (inactive),4.06% (inactive),103% (inactive),0.22 (inactive),25% (inactive),11.5% (inactive)
O=C(O)c1cnccn1,103% (inactive),94.7% (inactive),93.8% (inactive),108% (inactive),106% (inactive),65,160% (inactive),21% (inactive),102% (inactive),4% (inactive),-18.2% (inactive),-5% (inactive),2.35% (inactive),104% (inactive),-0.21 (inactive),6% (inactive),-4.99% (inactive)
Nc1ccn([C@@H]2O[C@H](CO)[C@@H](O)[C@@H]2O)c(=O)n1,101% (inactive),106% (inactive),109% (inactive),114% (inactive),111% (inactive),64.5,201% (inactive),8.29% (inactive),108% (inactive),0% (inactive),-9.36% (inactive),10.5% (inactive),-2.75% (inactive),99.4% (inactive),-0.08 (inactive),-10% (inactive),-11.9% (inactive)
